Many of the other results were omitted from the sample, so hits are more common in it than they were.
mHTT-CaM PPI inh: inhibitors of human mutant huntingtin-calmodulin interaction; inhibition, % at 15 µM; 3.6% of 190,000 active; P42858; AlphaScreen His-mHTT/GST-CaM binding, luminescence;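 note: 0% = both proteins with DMSO and 100% = one protein alone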
Pf apPOL inh: Pf-apPOL DNA polymerase inhibition; Recombinant Pf-apPOL, molecular beacon fluorescence, 1.5 h; inhibition, % at 10 µM; 0.25% of 210,000 active; AID 1794808
Numbers without * were called inactive; · = not tested or not shown; ! = a repeat was not active. Cut-off read from the data, not from the text of the source: active = inhibition above about 50%; inactive = the rest.

SMILES	mHTT-CaM PPI inh	Pf apPOL inh
CN1/C(=C\Sc2ccccc2[N+](=O)[O-])C(C)(C)c2ccccc21	76*	1
COc1ccc(Cl)cc1NC(=O)c1cnn2c(C(F)(F)F)cc(-c3ccco3)nc12	1	5
Cc1cc(C)n(-c2cc(Nc3ccc(C)c(F)c3)ncn2)n1	22	-2
O=C(Nc1ccc(Cl)cn1)c1ccccc1[N+](=O)[O-]	0	-1
Cc1ccc2nc(C(=O)N3CCC(N4CCCCC4)CC3)cn2c1	0	-5
CC1=C(C(=O)Nc2ccc(C)cn2)C(c2ccc(Cl)cc2)C2=C(CC(C)(C)CC2=O)N1 (configuration not stated)	12	-1
Cc1cccc(COC[C@H](Cc2ccccc2)N2CCN(C(=O)c3cccc(C)c3)CCC2=O)c1	81*!	-2
O=C(Cn1nc2c(c1NC(=O)C1COc3ccccc3O1)CSC2)NCc1ccco1 (configuration not stated)	94*	20
CCn1c(C2CCN(S(=O)(=O)c3ccc4c(c3)CCCC4)C2)nc2ccncc21 (configuration not stated)	93*	11
CC(C)Oc1ccc(C(=O)Nc2c3c(nn2C(C)(C)C)CSC3)cc1	28	83*
O=C(c1cc2sccc2n1Cc1ccccc1F)N1CCOCC1	6	-4
COc1cc2c(cc1OC)C(COc1ccc(F)cc1)N(C(=O)c1ccccc1OC)CC2 (configuration not stated)	81*	-4
CCOc1ccccc1NC(=O)c1cc(S(=O)(=O)NCc2ccccc2Cl)ccc1F	6	38
CC(=O)c1sc(-c2ccsc2)nc1C	·	-2
COc1cc(C(CCN2CCCC2)c2c(OC)cc(OC)c3c2OC(=O)CC3c2ccc(N(C)C)cc2)cc(OC)c1OC (configuration not stated)	75*	-4
COc1cc(C=C2Oc3cc(OCC(=O)OC(C)(C)C)ccc3C2=O)cc(OC)c1OC	-11	-10
O=C(Nc1c(F)cccc1F)N(Cc1cccnc1)Cc1ccco1	0	-16
Cc1ccc(N2CN=c3s/c(=C\c4ccco4)c(=O)n3C2)cc1	9	-1
COc1ccc(Cl)cc1NC(=O)N1CCC(Cn2cnc3ccccc32)CC1	5	-9
CNc1ccc(C(=O)N2CCOC(COc3ccc4c(c3)CCCC4)C2)cc1 (configuration not stated)	52*	-7
O=C(C[C@H]1C(=O)N(c2ccccc2)C[C@@H]1Cc1ccccc1)Nc1ccc(Br)cc1	2	2
c1nc(N2CCNCC2)c2sc3nc(N4CCOCC4)c4c(c3c2n1)CCCC4	14	-10
COc1ccc(OC)c(CNc2sc3c(c2C(=O)Nc2cc(OC)ccc2OC)CCC3)c1	66*	-16
Cc1ccc(C(NC(=O)Cc2cc3ccccc3[nH]2)C(=O)Nc2ccc3c(c2)OCCO3)cc1 (configuration not stated)	53*	-5
Cc1cccc(C)c1NC(=O)CN1C(=O)c2ccc([N+](=O)[O-])cc2C1=O	0	0
SMILES	mHTT-CaM PPI inh	Pf apPOL inh
CS(=O)(=O)c1cccc(-c2nnc(NC(=O)C3c4ccccc4Oc4ccccc43)o2)c1	99*	-114
CC(C)C1C(=O)N(Cc2cn(CCC3OCCCO3)nn2)CCS(=O)(=O)N1Cc1ccc(-c2cccc(CO)c2)cc1 (configuration not stated)	46	-7
O=C(NC(Nc1ccc([N+](=O)[O-])cc1)C(Cl)(Cl)Cl)c1cccs1 (configuration not stated)	34	0
CC(C)CC(=O)N1CCc2c(c(C(=O)NCc3ccc(Cl)cc3)nn2C)C1	66*	3
CC(C)c1c(C2CCN(C(=O)C3CCCO3)CC2)noc1N (configuration not stated)	0	-5
O=c1oc(-c2ccccc2Cl)nc2c1cnn2-c1ccccc1	90*	-3
Cc1ccc(C2CC(c3ccccc3)=Nc3ccccc3S2)cc1 (configuration not stated)	·	-7
O=C(c1ccc(C(F)(F)F)cc1)N1CCC(n2c(-c3ccco3)nc3cccnc32)C1 (configuration not stated)	91*	-7
O=[N+]([O-])c1cc(-c2ncnn2-c2cccc(Br)c2)ccc1Cl	18	0
Nc1c(C(=O)N2CCOCC2)sc2nc(-c3ccccc3)cc(-c3ccccc3)c12	52*	-5
OCCNc1nc(NN2CCOCC2)nc2c1cnn2-c1ccc(Cl)cc1	5	0
COc1cccc(C2(O)CC(C(F)(F)F)=NN2C(=O)c2ccccc2[N+](=O)[O-])c1 (configuration not stated)	14	-1
CCCNC(=O)c1nn2c(c1Cl)NC(c1ccc(C)cc1)CC2C(F)(F)F (configuration not stated)	10	-1
CCCCC(=O)Nc1c2c(nn1-c1ccc(OC)cc1)CS(=O)(=O)C2	1	-3
COc1cccc(C2CC(c3ccc(C)cc3)Nc3ncnn32)c1OC (configuration not stated)	14	-6
COc1ccccc1C(=O)N1CCCC(c2ccnc(-c3cccc(C)c3)n2)C1 (configuration not stated)	22	-5
COc1ccc(NC(=O)c2noc3c2CCCCC3)cc1OC	4	0
CCC(=O)Nc1nc(C)c(-c2csc(Nc3ccc(N(C)C)cc3)n2)s1	93*	2
Cn1nc(-c2nnc(-c3ccccc3F)o2)c2c1CCN(C(=O)c1cccc(F)c1)C2	11	-3
O=c1/c(=C/c2ccccc2)sc2n1CN(c1cccc(Br)c1)CN=2	-13	-4
Cc1cccc(-n2nc3c(c2NC(=O)C2CCCC2)CSC3)c1C	23	-5
COCCn1cc2c3c(cccc31)CN(C(=O)c1ccc(C)c(F)c1)CC2	53*	-2
O=C(Nc1ccc2c(c1)OCCO2)C1CCCN(C(=O)c2ccc(Cl)cc2)C1 (configuration not stated)	36	-4
c1cc2c(cc1CN1CCc3nc(Nc4ccc5c(c4)OCCO5)ncc3C1)OCCO2	71*	-1
CS(=O)(=O)N(CC(=O)Nc1ccccc1)c1cc(C(F)(F)F)ccc1Cl	6	-2
SMILES	mHTT-CaM PPI inh	Pf apPOL inh
COC(=O)Nc1ccc(S(=O)(=O)N2CCC(C(=O)Nc3cccc(OC)c3)CC2)cc1	11	-3
Cc1ccc(-n2c(O)c(C=C3C=CC=N3)c(=O)[nH]c2=O)cc1	12	0
COc1ccccc1NC(=O)Nc1nnc(-c2ccccc2C)s1	0	-8
CCC(=O)Nc1cc(C(=O)NCc2cc(F)cc(F)c2)c2ccc(C)nc2c1	54*	0
COCCCNC(=O)C1CCN(Cc2cc3ccccc3n2Cc2ccccc2)CC1	93*	3
CC(C)n1cc2cc(C(=O)N(C)C)sc2c1	12	1
Cc1ccccc1C(=O)Nc1ccc(C)c(S(N)(=O)=O)c1	5	-5
O=C(CSc1ccc(F)cc1)Nc1nnc(Cc2cccs2)o1	33	-12

Screening data from PubChem.
